RAD54 branch = inhibitors of human RAD54 branch migration | Q92698 | RAD54 Holliday junction branch migration, FAM/BHQ fluorescence | inhibition, % at 10.4 µM | 360,000 compounds, 0.14% hits;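 active = mean normalized replicate activity at least 40 and at least half of replicates scoring 40 or more; inconclusive = only one of the two criteria met; inactive = mean below 40 and under half of replicates reaching 40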;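 also: 0% = median of neutral control wells and 100% = median of positive control wells; inhibitors cause a drop in the FAM fluorescence signal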
ABCB6 inh MLPCN = inhibitors of human ABC transporter ABCB6 | Q9NP58 | K562-ABCB6 porphyrin accumulation, flow cytometry, 1 h; hits give low values | fluorescence ratio to DMSO, % at 10 µM | 360,000 compounds, 0.19% hits;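 active = fluorescence ratio to DMSO below 75%, the collection mean minus 3 SD; inconclusive = too few cells collected in the well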;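 also: signal is porphyrin accumulated inside mitochondria; 100% equals median channel fluorescence of DMSO control wells; lower ratio means ABCB6 inhibition with less porphyrin fluorescence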
Myeloid diff MLP = myeloid differentiation induction; ER-HoxA9 myeloid progenitors, lysozyme-GFP differentiation, flow cytometry; calls only at 10 µM; 360,000 compounds, 1% hits;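 active = normalized GFP-positive differentiation at or above the plate's own cutoff, the solvent-only control mean plus 3 SD; inconclusive = no clear call, values can overlap the other calls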;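 also: cells exposed to compound for four days before flow analysis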
Vif inh = inhibitors of HIV Vif; HEK293T cells, Vif self-association by quenched fluorescence, imaging, 24 h; 340,000 compounds, 0.35% hits; inhibition, % at 7.49 µM; in the data active = inhibition above about 50%, passing the limit was not always enough; inconclusive = no clear call, values can overlap the other calls; inactive = below about 31%
Glyco luc inh = blocks N-linked glycosylation in D54 reporter cells; AID 588692; 360,000 compounds, 0.23% hits; D54 ERlucT glycosylation luciferase reporter, 24 h; percent of 100 nM tunicamycin response; reporter increase, % at 12.5 µM;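 active = mean luciferase reporter signal, scaled so untreated is 0 and the glycosylation-blocking control 100, at or above a set limit in every replicate; inconclusive = mean reaches the limit but not every replicate does; inactive = mean below the limit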;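 also: luciferase carries N-glycosylation sites so blocking glycosylation raises the light; 0% = median of neutral control wells and 100% = median of 100 nM tunicamycin wells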
Starred values were filed as active, the others as inactive. In the library only some 1.6% were active in any assay of this set; here they are far more common.

For C=C(C)Cc1c(C)c(C#N)c2nc3ccccc3n2c1NCCCN(C)C the results were RAD54 branch 12, ABCB6 inh MLPCN 136, Myeloid diff MLP inactive, Vif inh 9 and Glyco luc inh 38*.
For CCOC(=O)c1c(C)[nH]c(C(=O)N/N=C/c2ccc(Br)cc2)c1C the results were ABCB6 inh MLPCN 74*, Myeloid diff MLP inconclusive, Vif inh 2 and Glyco luc inh 4.
`O=C(C[C@@H]1C=C[C@H](NC(=O)C2CC2)[C@@H](CO)O1)NCc1ccncc1` gave RAD54 branch -15.
For COc1ccc(CC(=O)OCC(=O)c2c[nH]c3ccccc23)cc1 the results were RAD54 branch 5, ABCB6 inh MLPCN 92, Myeloid diff MLP inactive, Vif inh -2 and Glyco luc inh -2.
For Cc1cc(C(=O)O)ccc1N/C=C1\CCCC(C)C1=O (stereo unspecified) the results were RAD54 branch 10, ABCB6 inh MLPCN 96, Myeloid diff MLP inactive, Vif inh -1 and Glyco luc inh -11.
Screening O=C(CNC(=O)c1ccco1)Nc1ccc(N2CCCCCC2)cc1 returned RAD54 branch -5, ABCB6 inh MLPCN 99, Myeloid diff MLP inactive, Vif inh -4 and Glyco luc inh 3.
For O=C(Cc1ccc(Cl)cc1)NC1CC1 the results were RAD54 branch 2, ABCB6 inh MLPCN 95, Myeloid diff MLP inactive, Vif inh 71* and Glyco luc inh 1.
`CCN(CC)CCNc1cccc2sc3ccccc3c(=O)c12` gave RAD54 branch 90*, ABCB6 inh MLPCN 97, Myeloid diff MLP inconclusive, Vif inh -12 and Glyco luc inh inconclusive.
For O=C(c1cccnc1)N1C[C@H]2[C@@H](c3ccccc31)[C@@H](CO)N2C(=O)C1CCCCC1 the results were RAD54 branch 2.
For O=C(NC1CC1)C1CC(=O)N(c2cccc(Cl)c2)C1 (stereo unspecified) the results were RAD54 branch 8, ABCB6 inh MLPCN 99, Myeloid diff MLP active, Vif inh -1 and Glyco luc inh 1.
Cc1nc(N)nc(N)c1Oc1ccc(Cl)cc1 was read as RAD54 branch -3, ABCB6 inh MLPCN 96, Myeloid diff MLP active, Vif inh -1 and Glyco luc inh -2.
`CC(C)C(=O)Nc1cccc(S(=O)(=O)NC2=NCCC2)c1` gave RAD54 branch 0, ABCB6 inh MLPCN 94, Myeloid diff MLP inactive, Vif inh -2 and Glyco luc inh 6.
Cc1noc(C)c1NC(=O)Nc1ccc2c(c1)C(=O)N([C@@H](C)CO)C[C@@H](C)[C@H](CN(C)S(=O)(=O)c1cccs1)O2 was read as RAD54 branch -12.
For Cc1sc2ncnc(NCCCO)c2c1C the results were RAD54 branch 4, ABCB6 inh MLPCN 103, Myeloid diff MLP inactive, Vif inh -2 and Glyco luc inh 1.
Screening COc1ccc(/C(C)=N/NC(=O)c2ccccc2OCc2ccccc2)c(OC)c1 returned RAD54 branch 9, ABCB6 inh MLPCN 104, Myeloid diff MLP inconclusive, Vif inh 15 and Glyco luc inh 32*.
Screening O=C(NCc1cccc(Cl)c1)C1Cc2c(-c3cccc(F)c3)ccnc2O1 (stereo unspecified) returned RAD54 branch 4, ABCB6 inh MLPCN 80, Myeloid diff MLP inactive, Vif inh -4 and Glyco luc inh 2.
`O=C(/C=C/c1cn(CC(O)CN2CCCCCC2)c2ccccc12)c1cccs1` (stereo unspecified) gave ABCB6 inh MLPCN 106, Myeloid diff MLP active and Glyco luc inh 4.
`C[C@H]1CN([C@@H](C)CO)C(=O)c2cccc(NC(=O)C3CC3)c2O[C@H]1CN(C)C(=O)Nc1ccccc1` gave RAD54 branch -4.
Screening CCn1c(COc2cccc(C)c2C)nnc1SCC(=O)Nc1cc(C)on1 returned ABCB6 inh MLPCN 96, Myeloid diff MLP inactive, Vif inh -5 and Glyco luc inh 0.
CNC(=O)C[C@H]1CC[C@H]2[C@@H](COc3ccc(NC(=O)Nc4ccc(C)cc4)cc3C(=O)N2C)O1 was read as RAD54 branch -4.
`COc1cccc(-c2nnc(SCC(=O)Nc3ccc(OC)c(OC)c3)n2N)c1` gave RAD54 branch -2, ABCB6 inh MLPCN 96, Myeloid diff MLP active, Vif inh 10 and Glyco luc inh 1.
For Cc1cccc(CSc2nc3nc(C)cc(C)n3n2)c1 the results were ABCB6 inh MLPCN 458, Myeloid diff MLP active, Vif inh -13 and Glyco luc inh -1.
`COc1ccc(NC(=O)N(C)C[C@@H]2OCCCC[C@@H](C)Oc3ccc(NC(=O)Nc4c(C)noc4C)cc3C(=O)N([C@@H](C)CO)C[C@H]2C)cc1` gave RAD54 branch 0.
`CC(C)c1ccc2[nH]c3nc(SCC(=O)NC4CC4)nnc3c2c1` gave ABCB6 inh MLPCN 97, Myeloid diff MLP active, Vif inh 7 and Glyco luc inh 4.
`CCCN(C)C[C@H]1Oc2cc(-c3cccc(OC)c3)ccc2S(=O)(=O)N([C@H](C)CO)C[C@H]1C` gave RAD54 branch -3.
For CCn1c2ccc(F)cc2c2nc3ccccc3nc21 the results were ABCB6 inh MLPCN 149, Myeloid diff MLP active, Vif inh 7 and Glyco luc inh 4.
CN(C)S(=O)(=O)c1ccc(N2CCCC2)c(C(=O)Nc2nc3ccc(F)cc3s2)c1 was read as RAD54 branch -1, ABCB6 inh MLPCN 97, Myeloid diff MLP inactive, Vif inh 8 and Glyco luc inh 63*.
`COc1ccc(C(c2sc3nc(C)nn3c2O)N2CCN(CCO)CC2)cc1OC` (stereo unspecified) gave RAD54 branch -8, ABCB6 inh MLPCN 97, Myeloid diff MLP active, Vif inh -5 and Glyco luc inh 2.
N#Cc1c(C(F)(F)F)cc(-c2ccco2)nc1SCc1ccncc1 was read as RAD54 branch 0, ABCB6 inh MLPCN 109, Myeloid diff MLP active, Vif inh active and Glyco luc inh 8.
O=C(NCc1ccccc1Cl)C1CCCN(c2ncnc3c2nc2n3CCCCC2)C1 (stereo unspecified) was read as RAD54 branch -1, ABCB6 inh MLPCN 97, Myeloid diff MLP active, Vif inh -2 and Glyco luc inh 3.
For COc1ccc(S(=O)(=O)N(C)C[C@H]2Oc3c(NC(=O)c4ccc(-c5nccs5)cc4)cccc3C(=O)N([C@@H](C)CO)C[C@@H]2C)cc1 the results were RAD54 branch 3.
COc1ccc(C(NC(=O)CNC(C)=O)C(=O)Nc2ccc3c(c2)OCCO3)cc1 (stereo unspecified) was read as RAD54 branch 1, ABCB6 inh MLPCN 104, Myeloid diff MLP inactive, Vif inh 51* and Glyco luc inh 0.
`CC(C)(C)N1CC(OC(N)=O)C1` gave ABCB6 inh MLPCN 112, Myeloid diff MLP active, Vif inh -1 and Glyco luc inh 1.

Source: PubChem BioAssay (several laboratories)
